Measured values as given in PubChem BioAssay AID1159580 (chemical genetic matrix, 2015).
Several values for one entry are separate records, joined by “and”; a condition that tells them apart may be missing. Equal entries are not always repeated. Screen size: about 5,500 compounds; about 2,000 (36%) were called active. Not shown: some 18% with an inconclusive outcome. No stated cut-off is given here; in the data, active means normalized growth mostly below about 0.91 (no sharp cut-off); inconclusive means no clear call, values can overlap the other calls; inactive means mostly above about 0.92. The list shows a part of the results.

Assay: chemical genetic growth profiling, strain panel (AID 1159580);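 further: tested at 20 µM; growth read once vehicle control cultures reached saturation at 30 °C; 1 = growth at the plate median or of vehicle wells; lower values mean less growth of the strain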
Conditions: growth OD

Measured: normalized growth

CN1C(C)(C)CCCC1(C)C
inactive: S. cerevisiae deletion strains, locus YAL013W, strain DEP1, hits give low values 1.02 and 1.01 | S. cerevisiae deletion strains, locus YAL040C, strain CLN3, hits give low values 1.07 | S. cerevisiae deletion strains, locus YBR021W, strain FUR4, hits give low values 1.01 | S. cerevisiae deletion strains, locus YBR229C, strain ROT2, hits give low values 1.02 | S. cerevisiae deletion strains, locus YCL029C, strain bik1, hits give low values 0.988 | S. cerevisiae deletion strains, locus YCL061C, strain MRC1 (second series), hits give low values 0.994 | S. cerevisiae deletion strains, locus YDL035C, strain GPR1, hits give low values 1.02 | S. cerevisiae deletion strains, locus YDL074C, strain BRE1, hits give low values 1.06 | S. cerevisiae deletion strains, locus YDL101C, strain DUN1, hits give low values 1.02 | S. cerevisiae deletion strains, locus YDL134C, strain PPH21, hits give low values 1.02 | S. cerevisiae deletion strains, locus YDL185W, strain tfp1, hits give low values 0.993 | S. cerevisiae deletion strains, locus YDL192W, strain arf1, hits give low values 0.978 | S. cerevisiae deletion strains, locus YDR101C, strain arx1, hits give low values 0.969 | S. cerevisiae deletion strains, locus YDR150W, strain NUM1, hits give low values 1.02 and 1 | S. cerevisiae deletion strains, locus YDR162C, strain NBP2, hits give low values 1.04 | S. cerevisiae deletion strains, locus YDR318W, strain mcm21, hits give low values 0.99 | S. cerevisiae deletion strains, locus YDR363W, strain ESC2, hits give low values 0.997 | S. cerevisiae deletion strains, locus YDR388W, hits give low values 0.998 | S. cerevisiae deletion strains, locus YDR502C, strain sam2, hits give low values 1.02 | S. cerevisiae deletion strains, locus YEL061C, strain CIN8, hits give low values 1.02 | S. cerevisiae deletion strains, locus YER002W, strain NOP16, hits give low values 1.02 | S. cerevisiae deletion strains, locus YER110C, hits give low values 0.992 | S. cerevisiae deletion strains, locus YER155C, strain BEM2, hits give low values 1.02 | S. cerevisiae deletion strains, locus YER167W, strain BCK2, hits give low values 1.02 | S. cerevisiae deletion strains, locus YGL078C, strain dbp3, hits give low values 1.01 | S. cerevisiae deletion strains, locus YGL086W, strain mad1, hits give low values 0.996 | S. cerevisiae deletion strains, locus YGL248W, strain PDE1, hits give low values 1.03 | S. cerevisiae deletion strains, locus YGR078C, strain PAC10, hits give low values 1.04 | S. cerevisiae deletion strains, locus YGR135W, strain pre9, hits give low values 1.01 | S. cerevisiae deletion strains, locus YGR229C, strain SMI1, hits give low values 1.03 and 0.995 | S. cerevisiae deletion strains, locus YGR252W, strain gcn5, hits give low values 0.907 | S. cerevisiae deletion strains, locus YHR030C, strain SLT2, hits give low values 1.01 | S. cerevisiae deletion strains, locus YHR079C, strain IRE1 (second series), hits give low values 0.988 | S. cerevisiae deletion strains, locus YHR094C, strain hxt1, hits give low values 1 | S. cerevisiae deletion strains, locus YHR129C, strain ARP1, hits give low values 1.01 | S. cerevisiae deletion strains, locus YHR200W, strain rpn10, hits give low values 0.997 | S. cerevisiae deletion strains, locus YIL066C, strain RNR3, hits give low values 1.03 | S. cerevisiae deletion strains, locus YIL073C, strain SPO22, hits give low values 0.991 | S. cerevisiae deletion strains, locus YIL125W, strain kgd1, hits give low values 1.01 | S. cerevisiae deletion strains, locus YIR030C, strain dcg1, hits give low values 0.999 | S. cerevisiae deletion strains, locus YJL095W, strain BCK1, hits give low values 1.03 | S. cerevisiae deletion strains, locus YJL134W, strain LCB3, hits give low values 1.01 | S. cerevisiae deletion strains, locus YJL168C, strain set2, hits give low values 0.993 | S. cerevisiae deletion strains, locus YJL187C, strain SWE1 (second series), hits give low values 1.04 | S. cerevisiae deletion strains, locus YJR043C, strain POL32, hits give low values 1 | S. cerevisiae deletion strains, locus YJR075W, strain HOC1, hits give low values 1.02 | S. cerevisiae deletion strains, locus YKL009W, strain mrt4, hits give low values 0.962 | S. cerevisiae deletion strains, locus YKL068W, hits give low values 1 | S. cerevisiae deletion strains, locus YKL085W, strain MDH1 (second series), hits give low values 1.01 | S. cerevisiae deletion strains, locus YKL085W, strain MDH1, hits give low values 1.01 | S. cerevisiae deletion strains, locus YKL190W, strain CNB1, hits give low values 1.01 | S. cerevisiae deletion strains, locus YKR001C, strain vps1, hits give low values 0.994 | S. cerevisiae deletion strains, locus YLR039C, strain RIC1, hits give low values 1.03 | S. cerevisiae deletion strains, locus YLR058C, strain SHM2, hits give low values 1.02 | S. cerevisiae deletion strains, locus YLR102C, strain apc9, hits give low values 0.998 | S. cerevisiae deletion strains, locus YLR262C, strain YPT6, hits give low values 1.02 | S. cerevisiae deletion strains, locus YLR268W, strain sec22, hits give low values 1.01 | S. cerevisiae deletion strains, locus YLR330W, strain CHS5, hits give low values 1.01 | S. cerevisiae deletion strains, locus YLR342W, strain FKS1 (second series), hits give low values 0.996 | S. cerevisiae deletion strains, locus YLR371W, strain rom2, hits give low values 0.984 | S. cerevisiae deletion strains, locus YLR418C, strain cdc73, hits give low values 1 | S. cerevisiae deletion strains, locus YML016C, strain PPZ1, hits give low values 1.02 | S. cerevisiae deletion strains, locus YML032C, strain rad52, hits give low values 0.995 | S. cerevisiae deletion strains, locus YML124C, strain tub3, hits give low values 1 | S. cerevisiae deletion strains, locus YMR078C, strain ctf18, hits give low values 0.999 | S. cerevisiae deletion strains, locus YMR223W, strain ubp8, hits give low values 0.983 | S. cerevisiae deletion strains, locus YMR263W, strain SAP30, hits give low values 1.03 | S. cerevisiae deletion strains, locus YMR307W, strain GAS1, hits give low values 1.04 | S. cerevisiae deletion strains, locus YNL067W, strain RPL9B, hits give low values 1.03 | S. cerevisiae deletion strains, locus YNL128W, strain TEP1, hits give low values 1.03 | S. cerevisiae deletion strains, locus YNL153C, strain GIM3, hits give low values 1.04 and 1.01 | S. cerevisiae deletion strains, locus YNL175C, strain NOP13, hits give low values 1 | S. cerevisiae deletion strains, locus YNL197C, strain WHI3, hits give low values 1 | S. cerevisiae deletion strains, locus YNL224C, strain SQS1, hits give low values 1.01 | S. cerevisiae deletion strains, locus YNL233W, strain BNI4, hits give low values 1.04 | S. cerevisiae deletion strains, locus YNL250W, strain rad50, hits give low values 1 | S. cerevisiae deletion strains, locus YNL271C, strain bni1, hits give low values 0.99 | S. cerevisiae deletion strains, locus YNL298W, strain CLA4, hits give low values 0.996 | S. cerevisiae deletion strains, locus YNL307C, strain MCK1, hits give low values 0.993 | S. cerevisiae deletion strains, locus YNL322C, strain KRE1, hits give low values 1.02 | S. cerevisiae deletion strains, locus YNR052C, strain pop2, hits give low values 0.982 | S. cerevisiae deletion strains, locus YOL006C, strain TOP1, hits give low values 1.06 | S. cerevisiae deletion strains, locus YOL012C, strain htz1 1.39 | S. cerevisiae deletion strains, locus YOL147C, strain pex11, hits give low values 0.996 | S. cerevisiae deletion strains, locus YOR061W, strain CKA2, hits give low values 1.01 | S. cerevisiae deletion strains, locus YOR069W, strain VPS5, hits give low values 1.01 | S. cerevisiae deletion strains, locus YOR083W, strain WHI5 (second series), hits give low values 1.02 | S. cerevisiae deletion strains, locus YOR136W, strain idh2, hits give low values 0.987 | S. cerevisiae deletion strains, locus YOR144C, strain elg1, hits give low values 0.99 | S. cerevisiae deletion strains, locus YOR184W, strain ser1, hits give low values 0.962 | S. cerevisiae deletion strains, locus YOR316C, strain cot1, hits give low values 1 | S. cerevisiae deletion strains, locus YPL055C, strain LGE1, hits give low values 1.05 and 1.01 | S. cerevisiae deletion strains, locus YPL241C, strain CIN2, hits give low values 1.02 | S. cerevisiae deletion strains, locus YPR119W, strain clb2, hits give low values 1.01 | S. cerevisiae deletion strains, locus YPR141C, strain kar3, hits give low values 0.994 | S. cerevisiae deletion strains, locus YPR163C, strain tif3, hits give low values 0.998 | S. cerevisiae deletion strains, locus YPR167C, strain met16, hits give low values 0.998 | S. cerevisiae deletion strains, strain wtn01, hits give low values 1.02 | S. cerevisiae strains, strain wild type, hits give low values 1.02
